Reference: PubChem BioAssay (NCI)
Where “and” joins values, the source holds several entries; their conditions need not be identical. Equal entries are not always repeated. The panel holds about 83,000 compounds, 20% with a hit somewhere; the sample as a whole holds those more often.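 In brief: 96-well plates, 48 h treatment, single concentration, percent growth endpoint.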 Calls of active or inactive are those of the source. The calls were made as follows: active = growth percent below 10; inactive = the rest.

System: MDA-MB-468 breast
Experiment: NCI-60 one-dose screen, 48 h (100 = growth as untreated, 0 = no growth, -100 = all killed)
Details: 10 µM unless noted

SMILES | growth
CCCCNC(=O)Oc1ccc(/C(=C(\C)c2ccccc2)c2ccc(OCCN3CCCCC3)cc2)cc1 | 66.8% (inactive)
Cc1cc(-c2cc(C)c(N)cc2C)c(C)cc1N | 61% (inactive)
Cn1nc(C(C)(C)C)cc1NC(=O)Cc1ccc(/C=C2\C(=O)Nc3ccccc32)cc1 | 20% (inactive)
C=CCCCCOc1ccccc1-c1cnc(OCCCCC=C)n1C | 25.5% (inactive)
COc1cc2c(c(OC)c1)C1c3cc(OC)ccc3NC(=O)N1CC2 (stereo not given) | 70.1% (inactive)
CC(C)(C)c1cc(NC(=O)Nc2ccc(-c3cn4c(n3)sc3cc(OCCN5CCOCC5)ccc34)cc2)no1 | 12.4% (inactive) and 30.6% (inactive)
O=C(/C=C/c1ccc(Cl)cc1)/C=C/c1cc2ccccc2[nH]c1=O | 55.9% (inactive)
CC1=C2[C@@H](CC1)[C@]1(C)O[C@@](C(C)C)(C[C@H]1OC(=O)[C@H](C)O)[C@H]2OC(=O)/C=C/c1ccccc1 | 86.9% (inactive)
Cc1ccc2nc3c(nc2c1)-c1cccc2cccc-3c12 | 48.1% (inactive)
CCOC(=O)c1c(C=O)nc2ccccc2c1/C=C/c1ccc(Cl)cc1 | 102% (inactive)
Cc1n[nH]c(C)c1N=Nc1cccc2c1C(=O)c1ccccc1C2=O | 96.2% (inactive)
O=C1/C(=C/c2ccc([N+](=O)[O-])cc2)COc2ccc(O)cc21 | 77.3% (inactive)
CCCCCCNCc1cc(C(C)(C)C)cc(CNCCCCCC)c1O | -89.8% (active)
COc1ccc(C2OC(N)=C(O)C2=O)cc1OC (stereo not given) | 109% (inactive)
COc1cc(NC2=C(Cl)C(=O)c3nc(C)ccc3C2=O)cc(OC)c1 | -78.5% (active)
C#Cc1nc(C2=C(C)C(OC(C)=O)/C(=N/OC(C)=O)C2)cs1 (stereo not given) | -60.7% (active)
CC(C)C(C(=O)CCN(C)C)c1ccc(Cl)cc1 (stereo not given) | 78.6% (inactive)
CSC1=Nc2c(c(C)c(-c3ccccc3)n2CCCN2CCCCC2)C2=NC(=O)C[C@H](C)N12 | -18.6% (active)
N#Cc1c(-c2cccc([N+](=O)[O-])c2)nc(SCC(=O)c2ccc(Cl)cc2)[nH]c1=O | 110% (inactive)
O=C1Nc2ccc(Cl)cc2/C1=C/c1ccc(OCC(=O)c2ccc(Br)cc2)cc1 | 111% (inactive)

SMILES | growth
CNC(=O)Nc1ccc(-c2nc(N3CCOCC3)nc3c2cnn3C2CCOCC2)cc1 | -34.4% (active)
CCN(CC)CCCNc1nc2ccccc2c2c(=O)c3cc(Cl)ccc3sc12 | 54.5% (inactive)
CSc1nc(Nc2cccc(NC(=O)CCl)c2)c(C#N)c(-c2cccc([N+](=O)[O-])c2)n1 | -10.8% (active)
O=C(/C=C/c1cc(Cl)ccc1Cl)Nc1ncc(Cc2ccc(Cl)cc2)s1 | 23.8% (inactive)
COc1cc(-c2csc(NC(=O)c3ccc(N4CCOCC4)c(C(F)(F)F)c3)n2)cc(OC)c1OC | 27.2% (inactive)
Cc1cc(SC#N)cc(C(C)(C)C)c1O | 105% (inactive)
COc1ccc2nc(NC(=O)c3cc(-c4ccc(F)cc4)n4nc(-c5ccccc5)cc4n3)sc2c1 | 103% (inactive)
O=C(Nc1cccc(C(F)(F)F)c1)Oc1ccc(Cl)c2cccnc12 | -27.2% (active)
O=C1/C(=C/c2ccccc2)SC(=Nc2ccccc2)N1Nc1ccccc1 | 1.39% (active)
COC12C=C/C(=C(/C(=O)OCCSc3ccnn3C)C(=O)CCCCCCCCC3(OC)C=C/C(=C(/C(=O)OCCSc4ccnn4C)C(=O)CCCCCCCC1)O3)O2 | -6.23% (active)
CCn1c2ccccc2c2cc(-n3nncc3-c3ccccc3)ccc21 | 46.4% (inactive)
Cc1nc2ncccc2nc1Nc1ccc(S(=O)(=O)Nc2ccccn2)cc1 | 109% (inactive)
CCN(CC)c1ccc(C(O)C2=CC(=O)c3ccccc3C2=O)cc1 (stereo not given) | -53% (active)
COCCn1cc(-c2csc(-c3c[nH]c4ccccc34)n2)c2cccnc21 | -6.7% (active)
C#CC[C@@H]1C[C@]2(C)[C@H]3CC[C@@H]4[C@H]5C(C(=C)C)CC[C@]5(C(=O)NCCN(CCN)CCN)CC[C@@]4(C)[C@]3(C)CC[C@H]2C(C)(C)[C@H]1OC(C)=O (stereo not given in full) | -25.4% (active)
NC(=Nc1ccccc1)SCCCSC(N)=Nc1ccccc1 | 85.8% (inactive)
C=CCCC1(C)NC(=O)NC1=O (stereo not given) | 99.3% (inactive)
CC(=O)N[C@@H](CCC(N)=O)C(=O)O | 108% (inactive)
COc1ccc(-c2nnc(-c3ccc4c(c3)nc(-c3ccncc3)n4C3CCCCC3)o2)cc1 | 75.2% (inactive)
O=C1/C(=C/c2ccc(F)cc2)Cc2ccccc21 | 96% (inactive)
